Laboratory results as given in article PMC4552634, “A New Set of Chemical Starting Points with Plasmodium falciparum Transmission-Blocking Potential for Antimalarial Drug Discovery” (PLoS ONE, 2015).
Out of some 13,000 compounds screened, about 3,200 (25%) showed an effect of 50% or more. The list shows a part of the results.

Tested on: P. falciparum stage V gametocytes
Set-up: BacTiter-Glo ATP luminescence viability of purified stage V gametocytes in 384-well plates, per cent inhibition versus DMSO
Conditions: 48 h, 5 µM; inhibitor

SMILES | % Inhibition
Cc1cc(NCCc2ccccc2)nc(/N=C(\N)Nc2cccc(Cl)c2)n1 [TCMDC-138364] | 54.32%
CCNc1cc(C)nc(Nc2ccccc2)n1 [TCMDC-134006] | 18.88%
O=C(CCCCCNC(=O)c1ccc(O)c(-c2ccc(Cl)c(Cl)c2)c1)NCCc1ccc(Cl)c(Cl)c1 [TCMDC-140870] | 6.745%
O=C1Nc2cccc3c2C1(CCCCN1CCC(c2c[nH]c4cc(C(F)(F)F)ccc24)CC1)CCC3 (stereo not shown) [TCMDC-140465] | 121.5%
Cc1ccccc1C1CCN(C2CCC(NC(=O)/C=C/c3cc(F)ccc3F)CC2)CC1 (stereo not shown) [TCMDC-133510] | -90.23%
NC(N)=Nc1nc(CCCCCCCCc2csc(N=C(N)N)n2)cs1 [TCMDC-137552] | 85.12%
COC(=O)c1c(C#N)c(OC)cc(O)c1CSC[C@H](Nc1nc(-c2ccc([N+](=O)[O-])cc2)cs1)C(=O)NCCN1CCCCC1 [TCMDC-138651] | -15.18%
CN(C)CCNCc1ccc(-c2ccc3c(Nc4ccc(F)cc4Cl)ccnc3c2)o1 [TCMDC-138449] | 71.06%
[O-][s+]1c(Cl)c(-c2ccc(Cl)cc2)c2ccc(Cl)cc21 (stereo not shown) [TCMDC-124011] | 120.8%
C=CC[C@H](C[C@H](O)[C@H](Cc1ccccc1)NC(=O)c1ccc(-n2cccn2)cc1)C(=O)NC1CCCCC1 [TCMDC-141420] | 10.16%
CCc1nnc2sc(-c3cccc(NC(=O)c4ccc(OC)c(Cl)c4)c3)nn12 [TCMDC-125049] | -8.625%
Oc1ccc2[nH]cc(C3CCN(CCC(c4ccccc4)c4ccccc4)CC3)c2c1 [TCMDC-139017] | -54.72%
CN(C)CCCNCc1ccc(-c2ccc(F)c(Cl)c2)o1 [TCMDC-125238] | 41.34%
CC12CCC(=O)N1C(C(=O)Nc1cccc(C(=O)Nc3cccc(C(F)(F)F)c3)c1)CS2 (stereo not shown) [TCMDC-125019] | 77%
CN(C)CCCn1c(N)c(-c2nc3ccccc3[nH]2)c2nc(C#N)c(C#N)nc21 [TCMDC-123729] | 113.1%
O=C(Cn1cc(C(F)(F)F)cc(Cl)c1=O)N1CCN(S(=O)(=O)c2ccc(Cl)cc2)CC1 [TCMDC-123617] | 70.99%
CCOc1ccc(-c2nc(NC(=O)CS(=O)(=O)c3ccccc3)sc2C)cc1 [TCMDC-123524] | 43.85%
O=C(Nc1cccc(CN2CCN(C(=O)c3ccccc3)CC2)c1)c1cccs1 [TCMDC-136325] | 14.84%
COc1ccc(CNC2Cc3ccccc3C2)cc1-c1ccc(OC)c(S(=O)(=O)NCCN2CCCC2)c1 [TCMDC-132251] | 107.6%
CC1(C)CCCN(C(=O)c2cccc(-n3nc(-c4ccc(Cl)cc4)cc3N)c2)C1 [TCMDC-134042] | -38.1%
CCCCC(N)COc1cccc2c(-c3ccncc3)c(-c3cccc(NC(=O)Nc4ccccc4)c3)nn12 (stereo not shown) [TCMDC-135537] | 58.08%
O=C(Cn1c(CCc2cccc(F)c2F)nc(=O)c2ccccc21)N(CCN1CCCCC1)Cc1ccc(-c2ccc(C(F)(F)F)cc2)cc1 [TCMDC-141088] | 27.65%
c1ccc(-c2nnc(-c3ccccn3)nc2NC2CCCCC2)cc1 [TCMDC-123764] | 29.34%

SMILES | % Inhibition
c1ccc2c(c1)CN(CC1CC1)CC1(CCN(Cc3c[nH]c4cnccc34)CC1)O2 [TCMDC-133375] | -19.67%
FC(F)(F)Oc1cccc(CNc2noc(-c3sccc3Br)n2)c1 [TCMDC-134186] | 1.419%
CCOc1cc2ncnc(Nc3ccc(OCc4ccccc4Br)c(OC)c3)c2cc1OCC [TCMDC-131938] | -6.786%
COc1ccc(F)cc1-c1ccccc1CNC(=O)c1cnn(-c2ccc([N+](=O)[O-])cc2)c1C(F)(F)F [TCMDC-136460] | -26.92%
Cc1cc(C)c(CON2C(N)=NC(N)=NC2(C)C)cc1C [TCMDC-131652] | -5.978%
CC(C)C[C@H](NC(=O)c1cc2ccccc2s1)C(=O)N[C@H]1CCN(Cc2ccc(I)c(OC3CCN(C)C3)c2)C1 (stereo partly drawn) [TCMDC-140288] | 64.78%
O=C(NCCN1CCC(c2ccncc2)CC1)c1cccc(Nc2nccc(Nc3ccc(Oc4ccccc4)cc3)n2)c1 [TCMDC-138607] | -52.85%
COc1ccc2nc(-c3ccccc3)cc(NN=Cc3ccc([N+](=O)[O-])cc3)c2c1 [TCMDC-142045] | 15.04%
CN1CCc2ccc(NC(=O)Nc3cccc([N+](=O)[O-])c3)cc2C1 [TCMDC-139120] | -5.165%
COc1ccc2ncc(F)c(CCN3CC(O)C(CNCc4ccccc4)C3)c2n1 (stereo not drawn) [TCMDC-136498] | 50.66%
O=C(Cn1c(CCc2cccc(F)c2F)cc(=O)c2cccnc21)N(CCn1ccnc1)Cc1ccc(-c2ccc(C(F)(F)F)cc2)cc1 [TCMDC-141474] | 11.29%
CCNS(=O)(=O)c1ccc(Oc2ccc([N+](=O)[O-])cc2)cc1 [TCMDC-137451] | -0.3916%
Cc1ccc(NC(=O)c2ccc(CN3CCCN(CCC(C)C)CC3)cc2)cc1C [TCMDC-136443] | -19.3%
Cc1cccc2nc(-c3ccc(-c4ccc(CN5CCCC(N)C5)cc4)s3)[nH]c12.O=C(O)C(F)(F)F (stereo not drawn) [TCMDC-133864] | 61.01%
CN(/N=C/C=C/c1ccc(Cl)cc1)c1nc(NCCc2ccc(O)cc2)nc(N2CCNCC2)n1 [TCMDC-138546] | 80.85%
CC(C)n1ncc2c(C(=O)N3CCCC4CCCCC43)cc(C3CC3)nc21 (stereo not drawn) [TCMDC-125305] | -1.205%
CN1CCN(c2ccc(Nc3ccnc4ccc(-c5ccccc5)cc34)cc2)CC1 [TCMDC-123917] | -37.23%
Cc1ccc(C(=O)NC2CC2)cc1-c1ccc2c(cnn2S(=O)(=O)c2ccc(F)cc2)c1 [TCMDC-138772] | 31.89%
CCCCCC(C)NC[C@@H](O)[C@H](Cc1ccccc1)NC(=O)c1cc(NCC)cc(N2CCCCS2(=O)=O)c1 (stereo partly drawn) [TCMDC-135293] | 40.73%
COc1ccc(Cn2c(Nc3cccc(C(F)(F)F)c3)nc3cc(C(=O)NCCN4CCCC4)ccc32)cc1Cl [TCMDC-138532] | -18.24%
O=C(CCc1c[nH]cn1)Nc1cccc(-c2ccc(-c3nc4cc(F)ccc4[nH]3)s2)c1 [TCMDC-132160] | 19.34%
Nc1ncnc2cc(-c3cccc(NC(=O)Nc4ccccc4)c3)sc12 [TCMDC-135255] | -37.99%
O=C(Nc1ccc(Br)cc1)N(CCN1CCOCC1)CC(O)COCc1ccc(F)cc1 (stereo not shown) [TCMDC-141489] | 29.66%
